# PubChem BioAssay (Tox21)
# Results filed as inconclusive are left out. Unmarked numbers belong to inactive results. The source made the active and inactive calls. Calls come from the whole dose curve; as a rule, active = well fitted cell-killing curve with a large enough effect in the repeat runs; inconclusive = weak or mixed curves, or effect the other way; inactive = flat fitted curve, though single readings scatter.
# Assay: cAMP Responsive Elements (CRE) small molecule agonists, cell-based qHTS assay: qHTS cell viability counter screen (AID 2060914); note: nearly all actives have a fitted effect of over 50% in size
# Conditions: CRE-bla HEK293T viability, CellTiter-Glo luminescence, 5 h; series mostly up to 92.4 µM; activity change, negative = cytotoxicity: at the top concentration
# Method in brief: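 CRE-bla HEK293T cells in 10% dialyzed FBS medium were exposed to compounds for 3 h at 37C after 18 h plating. CellTiter-Glo was then added in the same wells, and luminescence was read after 30 min at room temperature.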
# % is set by controls: 0 for no effect and ±100 for the full control effect.
Compound,"activity change, negative = cytotoxicity",Potency
CN1CCN(C2Cc3ccccc3Sc3ccc(Cl)cc32)CC1 (stereo not given),-7.4% [at 42.5 µM],
O=C(O)C1CCC1,0.406% [at 42.5 µM],
O=C(O)c1ccccc1Cl,-3.52%,
COc1cc(C(=O)N2CCOCC2)cc(OC)c1OC,-2.82% [at 42.5 µM],
CCCCCCCCCCCCCCCCCCOS(=O)(=O)O,1.79%,
O=C1OC2(c3ccccc31)c1cc(I)c(O)c(I)c1Oc1c2cc(I)c(O)c1I,,inactive
CCOC(=O)C(C)Oc1ccc(Oc2nc3ccc(Cl)cc3o2)cc1 (stereo not given),-2.79%,
SC1CCCCC1,3.56%,
CC(C)(O)c1coc(S(=O)(=O)NC(=O)Nc2c3c(cc4c2CCC4)CCC3)c1,-6.67%,
CNc1ncnc2nc[nH]c12,2.44%,
CCCN(CCC)C(=O)C(CCC(=O)OCCCN1CCN(CCOC(=O)Cc2c(C)n(C(=O)c3ccc(Cl)cc3)c3ccc(OC)cc23)CC1)NC(=O)c1ccccc1 (stereo not given),7.01% [at 42.5 µM],
Cc1c2oc3c(C)ccc(C(=O)N[C@@H]4C(=O)N[C@H](C(C)C)C(=O)N5CCC[C@H]5C(=O)N(C)CC(=O)N(C)[C@@H](C(C)C)C(=O)O[C@@H]4C)c3nc-2c(C(=O)N[C@@H]2C(=O)N[C@H](C(C)C)C(=O)N3CCC[C@H]3C(=O)N(C)CC(=O)N(C)[C@@H](C(C)C)C(=O)O[C@@H]2C)c(N)c1=O,,inactive
CCCCCCCCCCN,,inactive
CC/C=C\C/C=C\C/C=C\CCCCCCCC(=O)OCC,12.3%,
O[C@@H](c1cc(C(F)(F)F)nc2c(C(F)(F)F)cccc12)[C@H]1CCCCN1,-14.5% [at 42.5 µM],
CCOC(=O)NNc1nncc2ccccc12,,inactive
O[C@@H]1CO[C@H]2[C@@H]1OC[C@@H]2O,-0.622% [at 42.5 µM],
Cc1c(I)c(=O)n(-c2ccccc2)n1C,-6.6% [at 42.5 µM],
CC(C)=CCC/C(C)=C/C#N,22.2%,
CC1(O)CSC(C)(O)CS1 (stereo not given),0.913%,

Compound,"activity change, negative = cytotoxicity",Potency
O=C1NC2NC(=O)NC2N1 (stereo not given),-10.3%,
CN=C(NC#N)NCCSCc1nc[nH]c1C,,inactive
CCCCCCC(O)CO (stereo not given),9.19%,
CCc1ccc(O)cc1,-4.59%,
Cc1occc1C(=O)Nc1ccc(C(=O)N2CCC(F)(F)/C(=C\C(=O)N3CCC(N4CCCCC4)CC3)c3ccccc32)cc1,2.02% [at 42.5 µM],
NCCCC(O)(P(=O)(O)O)P(=O)(O)O,0.867% [at 42.5 µM],
CC(=O)SCC(CC(=O)c1ccc(C)cc1)C(=O)O (stereo not given),4.62% [at 42.5 µM],
OCCSc1ccccc1,-12.2%,
CCCCCCCCCCCCCOC(=O)CCSCCC(=O)OCCCCCCCCCCCCC,-4.92% [at 18.9 µM],
Cc1c(N)cccc1Cl,1.17%,
CC(=O)CCC=C(C)C,,inactive
c1ccc(-c2ccc(-c3ccccc3)cc2)cc1,0.504% [at 18.9 µM],
CC(C)(c1cc(Br)c(O)c(Br)c1)c1cc(Br)c(O)c(Br)c1,,inactive
CCC(C(=O)NC(=O)NC(C)=O)c1ccccc1 (stereo not given),0.258% [at 42.5 µM],
COc1ccc(N=[N+]([O-])c2ccc(OC)cc2)cc1,-17.7%,
CCN(CC)c1ccc(N=Nc2ccccc2)cc1,-5.52%,
O=C(Oc1ccccc1)c1ccccc1O,,inactive
O=S(=O)(O)c1cccc(S(=O)(=O)O)c1,2.96%,
C#C[C@]1(O)CC[C@H]2[C@@H]3CCC4=CC(=O)CC[C@@H]4[C@H]3CC[C@@]21CC,,inactive
CCOC(=O)CCC(=O)OCC,-0.328%,
